The record followed here is PubChem BioAssay AID1259417 (TB Discovery Research, Infectious Disease Research Institute, 2018).

Structures are written as SMILES. Screen size: about 1,100 compounds; about 760 (69%) were called active. The rule behind the calls is not given here. The set was probably picked from earlier hits. Some of the results follow.

This assay can be described thus: M. tuberculosis growth inhibition, HTS (AID 1259417).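 Note: bacteria grown with compound for 5 days at 37 °C.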 As to conditions: stronger effect = higher value, concentration not given here.
The mark [1] stands for this setting: M. tuberculosis DsRed fluorescence growth inhibition.
The mark [2] stands for this setting: M. tuberculosis growth inhibition.

As to `CCCc1cc2c(=O)c(-c3ccc4c(c3)OCCCO4)coc2cc1OCC(=O)OCC`, the inhibition (in general, the drop in the measured response relative to a control, in per cent) is 62.8% (active) under setting [1] and 59.1% under setting [2].
In the case of `COc1ccc(C(=O)CCN2CCCC(C)C2)cc1` (centres undefined), the inhibition is 13.2% (inactive) under setting [1] and 13.2% under setting [2].
With `Cc1ccc(CSc2nnc(CCCCCNC(=O)OC(C)(C)C)o2)cc1`, the inhibition runs as follows: under setting [1], 30.6% (active); under setting [2], 36.2%.
Taken in the same sequence, the figures for `Cc1c(Cl)ccc(OCCCN2CCCC(C)C2)c1C` (centres undefined) were 99.2% (active) and 92.6%.
With `O=C(COc1ccc(-c2ccccc2)cc1)OC1CCCCC1`, the inhibition reads like this: under setting [1], 26.1% (active); under setting [2], 58.6%.
Taken in the same sequence, the figures for `C=CCn1c(O)c(C2=c3ccccc3=NC2=O)sc1=N` were -9.61% (inactive) and 14.7%.
Taken in the same sequence, the figures for `C[n+]1c2n(c3ccccc31)N=C(c1cc(C(C)(C)C)c(O)c(C(C)(C)C)c1)CS2` were -2.19% (inactive) and 3.98%.
In the case of `O=C(CSc1nnc(SCc2cccc3ccccc23)s1)Nc1ccccc1F`, the inhibition reads like this: under setting [1], 3.26% (active); under setting [2], 43.1%.
Consider `CCc1ccc(Oc2coc3cc(OC(C)C(=O)OC)ccc3c2=O)cc1` (centres undefined), for which the inhibition under setting [1] is 65.1% (active) and the inhibition under setting [2] was found to be 92.2%.
On the same counts, the results for `O=C(Nc1nnc(-c2cc(Cl)ccc2Cl)o1)c1ccc(Cl)cc1Cl` are 11.8% (inactive) and 9.57%.
As for `COC(=O)CSc1ccc2c(N)c(C(=O)OC)sc2c1`, the inhibition runs as follows: under setting [1], 43.5% (active); under setting [2], 77.1%.
As to `Cc1cc(C(=O)Oc2ccccc2)ccc1[N+](=O)[O-]`, the inhibition runs as follows: under setting [1], 10.6% (active); under setting [2], 55.9%.
As to `O=C(NC(=S)N1CCCC1)c1ccc(-c2ccccc2)cc1`, the inhibition under setting [1] is 44.2% (active) and the inhibition under setting [2] stood at 47%.
On to `CC(=O)Oc1cc2c(cc1Cl)C1(CC(c3ccccc3Cl)O2)CC(C)(C)NC(=S)N1` (centres undefined), for which the inhibition by setting is: under setting [1], -2.34% (inactive); under setting [2], -4.82%.
As to `CCOC(=O)c1c(C)oc2ccc(OC(=O)c3cccs3)cc12`, the inhibition under setting [1] was -0.261% (inactive) and the inhibition under setting [2] is 2.41%.
In the case of `O=C1N(Cc2ccccc2Cl)c2ccc(Br)cc2C1(O)c1c[nH]c2ccccc12` (centres undefined), the inhibition is 10.6% (inactive) under setting [1] and -0.98% under setting [2].
On to `COC(=O)C(C)Sc1nnc(-c2ccc(Br)cc2)o1` (centres undefined), for which the inhibition under setting [1] is 71.1% (active) and the inhibition under setting [2] was 95.8%.
With `CC(C)C(=O)Nc1nnc(-c2ccccc2)o1`, the inhibition is, setting by setting: under setting [1], 1.9% (inactive); under setting [2], 2.21%.
Taken in the same sequence, the figures for `CCOCCOC(=O)COc1ccc2c(-c3ccccc3)cc(=O)oc2c1` were 64% (active) and 89%.
Consider `CC(C)OC(=O)CSc1nnc(-c2ccc(N(C)C)cc2)o1`, for which the inhibition is 81.3% (active) under setting [1] and 91.9% under setting [2].
As for `CCOC(=O)COc1ccc2c(C#N)c3ccccn3c2c1`, the inhibition is, setting by setting: under setting [1], -0.849% (inactive); under setting [2], 22.1%.
Taken in the same sequence, the figures for `Cc1cc(NS(=O)(=O)c2ccc(NC(=O)c3ccc(C(C)(C)C)cc3)cc2)no1` were 19.1% (inactive) and 12.2%.
For `Cc1cc(Sc2ncnc(N)c2[N+](=O)[O-])ncn1`, the inhibition by setting is: under setting [1], 99.4% (active); under setting [2], 100%.
With `CCOC(=O)CSc1ncnc2c1cnn2-c1ccccc1`, the inhibition reads like this: under setting [1], 13.4% (active); under setting [2], 70.7%.
On to `CCc1cccc2c(C(=O)COC(=O)c3ccc([N+](=O)[O-])s3)c[nH]c12`, for which the inhibition is 91.9% (active) under setting [1] and 95.3% under setting [2].
On the same counts, the results for `O=C(CCSc1ccccc1)Nc1nnc(-c2ccc3c(c2)CCCC3)o1` are 20.9% (inactive) and 26.4%.
As to `C=CCSc1nnc(-c2ccc([N+](=O)[O-])cc2)o1`, the inhibition is, setting by setting: under setting [1], 99.2% (active); under setting [2], 99.1%.
On the same counts, the results for `O=C(OCC#CCSc1nc2ccccc2o1)c1ccco1` are 59.9% (active) and 68.2%.
Consider `O=C(CSc1n[nH]c(-c2ccc(Cl)cc2)n1)Nc1ccc(F)c(Cl)c1`, for which the inhibition reads like this: under setting [1], -0.872% (inactive); under setting [2], -10.5%.
Regarding `O=C(Nc1nnc(-c2ccc(Cl)cc2)o1)C1CCCCC1`, the inhibition runs as follows: under setting [1], 0.632% (inactive); under setting [2], 5.51%.
`Cc1c(Cl)cccc1NC(=O)c1ccc(OC(C)C(=O)OC2CCCCC2)cc1` (centres undefined): the inhibition is, setting by setting: under setting [1], 38.3% (active); under setting [2], 74.3%.
On the same counts, the results for `NC(=O)C1CCN(C2=NC(=O)C(=Cc3ccc(Cl)cc3Cl)S2)CC1` are 100% (active) and 99.1%.
Taken in the same sequence, the figures for `O=C(Nc1cccc(Br)c1)c1ccc([N+](=O)[O-])s1` were 6.23% (inactive) and 3.28%.
For `O=C(Nc1nnc(-c2ccc(Cl)cc2)o1)c1ccc([N+](=O)[O-])o1`, the inhibition under setting [1] is 98.3% (active) and the inhibition under setting [2] worked out at 98.8%.
On the same counts, the results for `CCOc1ccc(OCC(=O)Nc2cc(C)cc(C)c2)cc1` are 2.08% (active) and 38.4%.
With `COC(=O)COc1ccc(CSCC(=O)Nc2ccc3ccccc3c2)cc1`, the inhibition by setting is: under setting [1], 33.1% (active); under setting [2], 58.5%.
On to `Cc1ccc(-c2[nH]c3ccccc3c2SCCNC(=O)c2cc3ccccc3oc2=O)cc1`, for which the inhibition is -0.558% (inactive) under setting [1] and -17.6% under setting [2].
`CCc1ccc(Nc2nnc(SCC(=O)Nc3cccnc3Cl)s2)cc1`: the inhibition by setting is: under setting [1], 7.74% (inactive); under setting [2], 23.1%.
For the molecule `Cc1ccc(Cc2ccc(C(=O)Nc3ccc(C)c(C)c3)o2)cc1`, the inhibition is, setting by setting: under setting [1], 99.7% (active); under setting [2], 99.7%.
Turning to `O=C(Nc1nnc(-c2ccc3c(c2)CCCC3)o1)c1cc(Cl)sc1Cl`, the inhibition by setting is: under setting [1], 52.2% (active); under setting [2], 48.6%.
Turning to `CCOC(=O)c1c(NC(=O)c2cccc([N+](=O)[O-])c2)sc(CC)c1-c1ccccc1`, the inhibition reads like this: under setting [1], 4.19% (inactive); under setting [2], -29.7%.
As to `COc1ccccc1-c1c(C)oc2cc(OCC(=O)OCc3ccccc3)ccc2c1=O`, the inhibition reads like this: under setting [1], 28.7% (active); under setting [2], 62.9%.
